Experimental data as given in paper PMC13541613, “GHT-SELEX demonstrates unexpectedly high intrinsic sequence specificity and complex DNA binding of many human transcription factors”.

Legend:
Experiment in all cases: HT-SELEX; 20 mM HEPES pH 7, 140 mM KCl, 5 mM NaCl, 1 mM K2HPO4, 2 mM MgSO4, 100 uM EGTA, ZnSO4, 0.1% Tween20; room temperature, 1 h; high values mean tight binding
Details in all cases: protein: ivt; tags: eGFP (N-terminal); dsDNA, one strand shown
ZNF721 full-length = ZNF721 full-length (Homo sapiens, UniProt Q8TF20-2 1-923)
ZNF721 full-length, sequence (Q8TF20 other isoform, or with tags, fused parts or gaps): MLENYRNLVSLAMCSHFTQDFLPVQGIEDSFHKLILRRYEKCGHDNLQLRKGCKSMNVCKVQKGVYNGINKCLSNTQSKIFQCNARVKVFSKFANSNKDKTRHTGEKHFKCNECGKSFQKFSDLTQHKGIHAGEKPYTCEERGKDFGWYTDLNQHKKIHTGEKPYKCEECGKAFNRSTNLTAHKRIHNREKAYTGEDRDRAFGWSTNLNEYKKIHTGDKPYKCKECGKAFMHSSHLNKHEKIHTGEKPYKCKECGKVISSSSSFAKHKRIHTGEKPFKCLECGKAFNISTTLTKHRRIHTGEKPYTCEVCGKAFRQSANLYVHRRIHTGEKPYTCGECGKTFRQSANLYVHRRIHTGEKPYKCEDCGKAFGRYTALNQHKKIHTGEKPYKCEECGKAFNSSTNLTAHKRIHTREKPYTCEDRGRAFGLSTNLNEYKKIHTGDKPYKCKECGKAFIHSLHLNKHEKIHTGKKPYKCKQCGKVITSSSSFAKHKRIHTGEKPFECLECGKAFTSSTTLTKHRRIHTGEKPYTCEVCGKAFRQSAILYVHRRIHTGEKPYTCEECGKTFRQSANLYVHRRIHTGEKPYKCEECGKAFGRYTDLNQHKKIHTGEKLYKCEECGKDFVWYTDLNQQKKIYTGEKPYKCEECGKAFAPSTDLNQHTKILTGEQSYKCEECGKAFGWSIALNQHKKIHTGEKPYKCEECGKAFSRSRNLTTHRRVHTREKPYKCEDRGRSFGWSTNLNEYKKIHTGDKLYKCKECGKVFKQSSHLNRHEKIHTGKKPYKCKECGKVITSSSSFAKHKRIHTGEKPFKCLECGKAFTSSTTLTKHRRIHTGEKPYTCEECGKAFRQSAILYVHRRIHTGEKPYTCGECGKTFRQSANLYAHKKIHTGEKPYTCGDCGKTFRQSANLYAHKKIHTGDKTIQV
How it was run: (§1)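 Full-length or DNA-binding-domain forms of a tagged transcription factor were produced in HEK293 lysate or cell-free extract and immobilised on beads. Incubation with a randomized 40-base DNA library ran for 1 h at room temperature in HEPES/KCl low-stringency buffer with Tween20, after which bound DNA was washed, heat-eluted, PCR-amplified over successive cycles and Illumina-sequenced. Binding strength is given as the relative k-mer count in selected reads, higher for tighter binding.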

ZNF721 DBD1 = ZNF721 DBD1 (Homo sapiens, UniProt Q8TF20-2 29-461)
ZNF721 DBD1, sequence (Q8TF20 17-449): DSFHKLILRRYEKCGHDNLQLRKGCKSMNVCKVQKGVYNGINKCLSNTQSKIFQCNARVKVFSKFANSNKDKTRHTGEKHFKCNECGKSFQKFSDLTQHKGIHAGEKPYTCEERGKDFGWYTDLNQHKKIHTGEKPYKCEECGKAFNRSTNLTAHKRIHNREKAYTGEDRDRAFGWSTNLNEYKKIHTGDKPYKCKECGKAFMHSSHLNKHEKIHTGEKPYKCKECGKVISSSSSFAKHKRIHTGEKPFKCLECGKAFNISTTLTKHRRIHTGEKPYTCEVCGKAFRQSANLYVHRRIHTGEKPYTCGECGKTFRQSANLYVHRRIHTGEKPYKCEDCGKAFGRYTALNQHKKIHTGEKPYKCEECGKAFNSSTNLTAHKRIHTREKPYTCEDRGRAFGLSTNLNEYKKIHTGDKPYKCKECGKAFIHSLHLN
How it was run: as §1

ZNF721 DBD2 = ZNF721 DBD2 (Homo sapiens, UniProt Q8TF20-2 395-923)
ZNF721 DBD2, sequence (Q8TF20 383-911): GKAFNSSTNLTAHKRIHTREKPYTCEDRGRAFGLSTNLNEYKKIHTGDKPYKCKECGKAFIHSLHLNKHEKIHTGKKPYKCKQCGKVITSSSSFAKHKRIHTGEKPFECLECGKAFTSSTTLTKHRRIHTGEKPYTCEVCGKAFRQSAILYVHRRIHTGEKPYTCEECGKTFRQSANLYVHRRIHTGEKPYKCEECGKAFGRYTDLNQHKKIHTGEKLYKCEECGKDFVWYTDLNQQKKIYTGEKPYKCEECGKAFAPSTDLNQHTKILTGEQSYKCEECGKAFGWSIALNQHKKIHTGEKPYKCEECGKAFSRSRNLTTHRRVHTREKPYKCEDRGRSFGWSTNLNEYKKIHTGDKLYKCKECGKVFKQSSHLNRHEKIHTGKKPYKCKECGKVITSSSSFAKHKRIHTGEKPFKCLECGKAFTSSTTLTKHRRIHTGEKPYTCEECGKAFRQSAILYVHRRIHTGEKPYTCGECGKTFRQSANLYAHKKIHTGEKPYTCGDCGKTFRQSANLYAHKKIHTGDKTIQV
How it was run: as §1

| Sequence | binding signal (ZNF721 full-length) [relative 10-mer count] | binding signal (ZNF721 DBD1) [relative 10-mer count] | binding signal (ZNF721 DBD2) [relative 10-mer count] |
| --- | --- | --- | --- |
| ACCTCCCCCC | 0.151 | 0.00578 | 0.00216 |
| CCCCGCCACC | 0.266 | 0.0105 | 0.00336 |
| ACCCCACCCA | 0.173 | 0.00583 | 0.00419 |
| AAAAAAAGAG | 0.126 | 0.00949 | 0.0578 |
| CCCACCAACC | 0.171 | 0.00794 | 0.00563 |
| CCCCACACCA | 0.118 | 0.00417 | 0.00575 |
| AAAGCTGCAC | 0.11 | 0.0548 | 0.0024 |
| CCCCCCCAAC | 0.155 | 0.0044 | 0.00791 |
| CCACCCCCCC | 0.32 | 0.0122 | 0.00336 |
| CCCACCACCG | 0.12 | 0.00514 | 0.00503 |
| CCCCCCCGCC | 0.204 | 0.00706 | 0.00276 |
| CACCCTCCAC | 0.106 | 0.0056 | 0.00587 |
| AAGCATACCC | 0.253 | 0.076 | 0.0243 |
| CCACCCTCCC | 0.246 | 0.0111 | 0.00467 |
| CCCACGCCCC | 0.233 | 0.00729 | 0.00384 |
| GCCTCCCCCC | 0.115 | 0.00518 | 0.00791 |
| CACCCTCCCC | 0.212 | 0.00945 | 0.00312 |
| AAAAAAGCAC | 0.158 | 0.0181 | 0.0367 |
| GCCCCAACCC | 0.105 | 0.00376 | 0.00168 |
| CAACAAAGCA | 0.126 | 0.00101 | 0.145 |
| CACCCCGCCC | 0.205 | 0.00656 | 0.003 |
| CCACCCTCCA | 0.123 | 0.00587 | 0.00815 |
| GCTTCTTTCC | 0.103 | 0.0866 | 0.00156 |
| AGCGTACCCT | 0.204 | 0.0586 | 0.165 |
| CCAACCCCCC | 0.169 | 0.0056 | 0.00144 |

| Sequence | binding signal (ZNF721 full-length) [relative 10-mer count] | binding signal (ZNF721 DBD1) [relative 10-mer count] | binding signal (ZNF721 DBD2) [relative 10-mer count] |
| --- | --- | --- | --- |
| AAAAAAGCTC | 0.21 | 0.0749 | 0.00515 |
| AGGTGGGGTG | 0.114 | 0.00532 | 0.00288 |
| CCGTCCACCC | 0.103 | 0.00472 | 0.0036 |
| GCCCCCCTCC | 0.128 | 0.00527 | 0.00264 |
| AAAAGGCATA | 0.133 | 0.00161 | 0.116 |
| CCCCCACCCG | 0.174 | 0.00587 | 0.00384 |
| GCACCACCCC | 0.103 | 0.00358 | 0.00815 |
| CACCCCCCTC | 0.127 | 0.00633 | 0.00479 |
| CTCCACCCCC | 0.178 | 0.00812 | 0.00467 |
| GTGGGGGGGA | 0.145 | 0.00587 | 0.00348 |
| ACCGCCCACC | 0.152 | 0.005 | 0.00204 |
| CCACCCGCCA | 0.108 | 0.00445 | 0.00491 |
| ACCACCCCGC | 0.104 | 0.00358 | 0.00252 |
| CGCTTTTTTC | 0.258 | 0.0622 | 0.0303 |
| CCCCCCCCCG | 0.112 | 0.00303 | 0.00156 |
| AAAAAAGCGT | 0.276 | 0.0607 | 0.0512 |
| AGGAAAAAAG | 0.114 | 0.0333 | 0.0182 |
| ACCGAAAAAA | 0.104 | 0.00949 | 0.0485 |
| ACCCCCCCGC | 0.112 | 0.00248 | 0.003 |
| CAACCCCCCC | 0.131 | 0.00431 | 0.00252 |
| CAAAAAAAAA | 0.226 | 0.0215 | 0.0886 |
| CACACCCCCC | 0.146 | 0.00514 | 0.0018 |
| CTCCTCCCCC | 0.119 | 0.00633 | 0.00216 |
| AAGCTATCCC | 0.172 | 0.105 | 0.0012 |
| CACCGTCCCC | 0.111 | 0.0039 | 0.00252 |

| Sequence | binding signal (ZNF721 full-length) [relative 10-mer count] | binding signal (ZNF721 DBD1) [relative 10-mer count] | binding signal (ZNF721 DBD2) [relative 10-mer count] |
| --- | --- | --- | --- |
| CCCCCATCCC | 0.173 | 0.00638 | 0.00384 |
| CCACCCAGCC | 0.102 | 0.00294 | 0.00264 |
| ACCCACCCAC | 0.196 | 0.00922 | 0.00887 |
| ACGCCCCACC | 0.11 | 0.00271 | 0.00431 |
| CCAACCCACC | 0.171 | 0.00642 | 0.00395 |
| CCCCACCCCA | 0.297 | 0.0112 | 0.00288 |
| CCCCTCGCCC | 0.161 | 0.00665 | 0.00372 |
| AGCTATACCA | 0.14 | 0.0816 | 0.003 |
| GCCCCCACCC | 0.19 | 0.0083 | 0.00407 |
| ACCACCCTCC | 0.124 | 0.00523 | 0.00324 |
| CCACACCCAC | 0.128 | 0.00605 | 0.00515 |
| CCCCCCATCC | 0.15 | 0.00509 | 0.00419 |
| AGGGGGGTGG | 0.157 | 0.00835 | 0.00407 |
| CACCCCCAAC | 0.118 | 0.00514 | 0.0114 |
| CCCCACCACA | 0.148 | 0.00505 | 0.00527 |
| CTCCCGCCCC | 0.136 | 0.00596 | 0.00192 |
| CCCTACCCCC | 0.153 | 0.0083 | 0.00587 |
| CCCCTCCCTC | 0.159 | 0.00789 | 0.00336 |
| GAAGCGTACC | 0.104 | 0.0792 | 0.0018 |
| CCCACCCTAC | 0.114 | 0.00748 | 0.0116 |
| CCACTCCCCC | 0.12 | 0.00436 | 0.00144 |
| GGGGGAGGGA | 0.151 | 0.00936 | 0.00384 |
| CACCACCACC | 0.19 | 0.0072 | 0.0109 |
| CCCACACCCC | 0.278 | 0.00977 | 0.00407 |
